Screening results (PubChem BioAssay)
Lmaj promast: Leishmania major promastigote growth inhibition, primary screen; Leishmania major promastigotes, resazurin fluorescence viability; inhibition, % at 10 µM; actives 9% (n = 200,000); in the data active = inhibition above about 50%;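 note: promastigotes grown with compound for 44 hours at 28 °C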
WT yeast gro inh: growth inhibition of WT strain, primary screen, mitochondrial fusion inhibitor project, WT and mutant strains, chemical genetic. inhibition, % at 10 µM. mitochondrial fusion phenotypic screen. AID 1362, 2008. actives 2.1% (n = 190,000); in the data active = inhibition above about 58%; tested in S. cerevisiae
CHOP inhibitor: inhibitors of CHOP promoter induction, primary screen, cell-based, unfolded protein response, luciferase reporter. CHO-K1 CHOP-promoter luciferase, tunicamycin-induced, 15-18 h. inhibition, % at 10 µM. actives 3.8% (n = 220,000). AID 2732, 2010;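 active = compounds that reduced the stress-induced luciferase reporter signal by more than about 70% of percent inhibition, limit read from the data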;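 note: 0% = tunicamycin plus vehicle and 100% = wells without tunicamycin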
RAM network inh: inhibitors of the yeast RAM network, primary screen, dse1pr::URA3 reporter, 5-FOA selection; S. cerevisiae dse1pr::URA3 reporter, 5-FOA growth OD615, 2 d; analog-sensitive cbk1-as2 kinase mutant strain; inhibition, % at 50 µM; actives 1.8% (n = 190,000); AID 868, 2007;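 active = inhibition above a set limit, 3 SD over mean compound inhibition, cut at about 8.4% in these data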;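 note: 0% = DMSO-only wells with no growth and 100% = 10 µM 1-NA-PP1 full growth; inhibition rescues growth on 5-FOA so higher OD means more RAM inhibition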
Starred values were filed as active, the others as inactive; / = not tested or not shown. Compounds with a hit are over-represented: about 13% of the library has one in this group of screens.

SMILES	Lmaj promast	WT yeast gro inh	CHOP inhibitor	RAM network inh
O=C1c2ccccc2OC2(C=Cc3ccccc3O2)N1Cc1ccccc1 (stereo unspecified)	24	69*	20	2
COc1cc(-c2nc3ccc4ccccc4c3c3c2CCC3)ccc1O	30	79*	86*	3
CCn1cc(C(=O)OCC(=O)Nc2c(C)cccc2C)c(=O)c2ccc(C)nc21	7	-13	39	1
CC(=O)Nc1ccc(S(=O)(=O)N/N=C/c2ccc(C)s2)cc1	45	10	10	0
Fc1ccc(CCNC(=S)Nc2ccc(F)cc2)cc1	21	19	-9	0
COc1ccc(OC)c(C(=O)CSc2nc3ccccc3n2CC(=O)NC(C)(C)C)c1	61*	3	56	8
O=C(Nc1nc2ccccc2s1)c1ccc2c(c1)S(=O)(=O)c1ccccc1C2=O	3	5	-9	2
CCN(CC)S(=O)(=O)c1cc(NC(=O)C(C)N2CCN(Cc3ccc4c(c3)OCO4)CC2)ccc1C (stereo unspecified)	88*	-1	19	0
Cc1nn(-c2ccccc2)c(N)c1-c1ccccc1	-7	5	-13	0
Cc1cc(OCC(=O)Nc2ccncc2)c(C)cc1Br	0	60*	33	2
O=C(C#Cc1cccc([N+](=O)[O-])c1)c1ccccc1	11	62	108*	1
C=CCn1c(=O)c2ccccc2n2c(Sc3nnnn3-c3ccccc3)nnc12	56*	-31	-3	5
O=C(CN1CCCc2ccccc21)N/N=C/c1ccccc1O	99*	9	34	4
COc1cc2c(cc1OC)C1Cc3ccc(OC)c(OC)c3CN1CC2 (stereo unspecified)	95*	-18	12	2
CCOC(=O)c1cc(CC)sc1NC(=O)CC1Sc2ccc(C(F)(F)F)cc2NC1=O (stereo unspecified)	31	-6	82*	4
Cc1cc(C)cc(C(=O)NN2CCOCC2)c1	47	-12	30	-1
COC(=O)C1=C(C)N(c2cc(C)cc(C)c2)/C(=C/c2ccc(O)cc2)C1=O	99*	-5	35	2
CCOC(=O)c1c(-c2ccco2)csc1NC(=O)CSc1nnc(N)s1	1	-8	22	10*
CC1CC2(CCCC2)N(C(=O)c2ccccc2)Cc2ccccc21 (stereo unspecified)	13	72*	59	4
COCC(=O)NCCNc1nc2ccc(C)cc2cc1C	12	-10	6	1
CCN1C(=O)/C(=C\N2CCCCCC2)SC1=S	13	55	-27	1
Cc1ccc(/C=N/Nc2ccnc3cc(Cl)ccc23)c(C)c1	100*	98	105*	4
COc1cccc(OC)c1C(=O)Nc1nc2ccc([N+](=O)[O-])cc2s1	1	4	10	4
CC(=O)c1c(C)[nH]c(C(=O)N2CCN(c3cc(Cl)ccc3C)CC2)c1C	33	19	27	3
Cc1ccc(SCC(=O)Nc2ccc(-c3nnc(-c4ccco4)o3)cc2)cc1	-2	35	75*	7
SMILES	Lmaj promast	WT yeast gro inh	CHOP inhibitor	RAM network inh
Cc1ccc(S(=O)(=O)CCN2C=CC(C(F)(F)F)=NCC2)cc1	/	/	-9	/
Cn1ccnc1SCC(=O)Nc1ccc2c(c1)OC(F)(F)O2	-5	6	-24	2
O=C(Nc1ccc(Cl)cc1)Nc1csc([N+](=O)[O-])c1	/	/	76*	/
Cc1onc(-c2c(F)cccc2Cl)c1C(=O)OCC(=O)NC(c1ccccc1)c1ccccc1	11	2	63	6
CCN(CC)CCCn1c(C)cc2c(c1=O)C(c1cc(OC)c(OC)cc1OC)C(C#N)=C(N)O2 (stereo unspecified)	-1	5	-13	1
N#Cc1c(C(F)(F)F)cc(-c2ccc(F)cc2)nc1SCC(=O)O	-5	18	-14	2
CC(=O)c1sc(-c2ccc(F)cc2F)nc1C	/	/	13	/
COc1ccccc1C(=O)Nc1ccc(S(=O)(=O)N2CCc3ccccc32)cc1	80*	-16	32	2
O=C(Nc1cccc(Cl)c1)NC1CC2CCC(C1)N2Cc1cccs1 (stereo unspecified)	9	-17	11	2
Cc1cc(C)cc(NC(=O)c2cnn(-c3ccccc3)c2C2CCNCC2)c1	32	6	-33	0
Cc1cc(O)ccc1NC(=O)CCN1C(=O)c2ccc([N+](=O)[O-])cc2C1=O	70*	-7	-8	3
O=C(CSc1cccc2cccnc12)OCC(=O)c1ccccc1	-7	-16	7	2
Cc1ccc(-c2nnc(SCC(=O)NC3CCS(=O)(=O)C3)nc2-c2ccc(C)cc2)cc1 (stereo unspecified)	78*	22	21	3
O=C(Nc1cc(Sc2nc3ccccc3s2)cc([N+](=O)[O-])c1)c1ccccc1	100*	22	51	5
Clc1ccc2nc(N3CCNCC3)nc(-c3ccccc3)c2c1	101*	2	/	3
CC1Cc2ccccc2N1CC(=O)NCc1ccc2c(c1)OCO2 (stereo unspecified)	-1	-10	2	-1
Nc1nc(-c2ccccc2)c(-c2ccc([N+](=O)[O-])cc2)s1	5	72	74*	6
CC(=O)Nc1ccc(Nc2cc(C)nc3c(-c4ccccc4)c(C)nn23)cc1	85*	25	42	0
c1ccc2c(c1)oc1c(NCCCn3ccnc3)ncnc12	94*	0	11	2
COc1c(C(=O)NNC(=O)c2ccccc2)csc1Br	/	/	-27	/
Cc1ccc(OCc2nc3c4c(ncn3n2)-c2ccccc2CC42CCCC2)cc1	-1	-5	21	10*
NCCc1nnc(SCc2ccccc2)o1	2	-6	-30	1
COc1cccc(NC(=O)Nc2ccc(Cc3ccncc3)cc2)c1	7	8	70*	0
C/C(=N/Nc1ccc(C(=O)O)cc1)c1ccc(O)c(O)c1O	-10	-8	5	0
CC(C)(C)c1ccc(NC(=O)Nc2ccc3ccccc3n2)cc1	/	/	85*	/
SMILES	Lmaj promast	WT yeast gro inh	CHOP inhibitor	RAM network inh
Cc1cc(Br)cc(C)c1NC(=S)NC(=O)CC(C)C	-1	5	92*	2
CC(C)CN1C(=O)/C(=C(/C#N)C(=O)NC2CCCCC2)c2ccccc21	97*	34	92*	6
NNC(=O)c1ccc(N2CCc3ccccc32)c([N+](=O)[O-])c1	19	-8	19	-1
CS(=O)(=O)CCC(C(=O)OCc1ccc(Br)cc1)N1C(=O)c2ccccc2C1=O (stereo unspecified)	-8	-23	34	0
Cc1ccc2[nH]c(=O)c(CN(Cc3cccs3)Cc3nnnn3Cc3ccccc3)cc2c1	11	14	10	1
COc1ccccc1NS(=O)(=O)c1cc(C(=O)NCc2ccco2)ccc1C	3	0	3	2
